# Rows were chosen to be rich in hits. Some 12% of all compounds tested hit in one or more screens of this group.
# Pf growth 96h: P. falciparum growth inhibition at 96 hour, primary screen for plastid delayed-death inhibitors. AID 504834. P. falciparum luciferase reporter growth, 96 h. Potency, µM (titrated, usually from 28.7 µM), without a hit: at the top dose activity change, negative = inhibition, actives largely listed as inhibitors. 320,000 compounds, 6.9% hits; also: % is scaled to controls: 0 for no effect and ±100 for the full control effect
#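 Delayed-death screen, second-generation endpoint: infected erythrocytes, 2% hematocrit, 0.05% parasitemia final; 96 hours at 37 C, 5% CO2; luciferase detection reagent; luminescence decrease equals reduced growth.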
# HCV inhibitor: blocks hepatitis C virus; Huh7.5.1 HCVcc-Cre infection, luciferase reporter, 44 h; 340,000 compounds, 3.4% hits; Potency, µM (top dose mostly 41.8 µM), without a hit: at the top dose activity change, negative = inhibition, most hits filed as inhibitors; also: % is scaled to controls: 0 for no effect and ±100 for the full control effect
#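 Seed cells (1,000/well) for 4 h; treat with compound and infect with HCVcc-Cre, moi about 0.5. Incubate 44 h, then detect luciferase activity.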
# SARS PLP yeast: SARS-CoV PLP inhibition in yeast | 330,000 compounds, 0.19% hits | S. cerevisiae expressing SARS-CoV PLpro, growth rescue | Potency, µM (highest dose often 32.9 µM), for the others: at the top dose activity, positive = growth rescue, actives largely listed as activators | AID 485353; calls by dose curve; also: 0% is about no effect; nearly all actives have a fitted effect of over 55% in size
# AMA1 RON2 block: disrupts binding of P. falciparum AMA1 to RON2; AlphaScreen AMA1-biotinylated RON2 peptide binding; Potency, µM (titrated, usually from 58.2 µM), inactives show at the highest dose activity change, negative = inhibition, actives largely listed as inhibitors; 360,000 compounds, 0.2% hits; AID 720542;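 also: 0% = vehicle wells and -100% = peptide control; nearly all actives have a fitted effect of over 45% in size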
#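 AMA1 (3D7) with his tag at 25 nM final met compounds first, then biotinylated RON2 peptide at 25 nM; detection used donor plus acceptor beads, 10 µg/mL apiece, read by AlphaScreen after 30 min at room temperature.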
# NS1 function inh: inhibitors of influenza NS1 protein function | Potency, µM (highest dose often 46.1 µM), without a hit: at the highest dose activity, positive = more growth | 270,000 compounds, 0.4% hits; calls by dose curve; also: actives are rising curves; nearly all actives have a fitted effect of over 50% in size
#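 Read-out: OD600 growth recovery of NS1-expressing budding yeast. Cells grown overnight at 30C in -URA glucose medium, washed, resuspended and diluted 1:100 in 2% galactose assay medium, pH 6.0. Same strain lacking NS1 served as positive control.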
# Pf growth 48h: inhibits P. falciparum growth in the first generation, 48 h | Potency, µM (highest dose often 28.7 µM), without a hit: at the highest dose activity change, negative = inhibition, hits mostly inhibitors | P. falciparum luciferase growth in erythrocytes, 48 h | AID 504832 | 310,000 compounds, 5.9% hits; also: % is scaled to controls: 0 for no effect and ±100 for the full control effect
#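 Growth was read as firefly luciferase luminescence after a 48 h, 37 C, 5% CO2 exposure of compounds to reporter-bearing P. falciparum cultures (0.1% parasitemia, 2% hematocrit final) in Albumax-supplemented RPMI 1640.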
# Starred values were filed as active, the others as inactive; ? = inconclusive; nt = no result shown; [ ] = dose if it differs, or a comment. Unless noted, calls follow the shape of the dose curve; as a rule, active = well fitted curve in the direction sought with a large enough effect; inconclusive = small, poorly fitted or top-dose-only effect, or another doubt; inactive = no such curve, though single readings can be large; an effect the other way counts as inactive or inconclusive. Potency is read from the fitted curve at half-maximal effect.
SMILES,Pf growth 96h,HCV inhibitor,SARS PLP yeast,AMA1 RON2 block,NS1 function inh,Pf growth 48h
CCCSc1ccc([C@H]2N[C@@](Cc3ccccc3)(C(=O)OC)[C@H]3C(=O)N(CC)C(=O)[C@@H]23)cc1,1µM*,?,4%,1%,nt,1.5µM*
Cc1cnc(N)c2c(=O)oc3ccccc3c12,4%,6.3µM*,2%,-2%,-12%,nt
O=C(Cc1ccc(S(=O)(=O)N2CCOCC2)s1)OCc1ccc(Cl)cc1,?,7%,0%,-6%,nt,?
CCN1CCCC1CN(Cc1cc2cc(C)cc(C)c2[nH]c1=O)C(=O)Nc1ccccc1OC (stereo not given),34%,-15%,2%,-7%,21%,9.3µM*
COc1cccc(NC(=O)c2ccc(N3C(=O)C4CCC(C)CC4C3=O)cc2)c1 (stereo not given),nt,24%,nt,14%,nt,nt
Cc1cc(C)cc(OCC(=O)O/N=C(\N)c2cccnc2)c1,33%,-11%,0%,0%,-8%,?
O=C(c1ccc(Cl)c(Cl)c1)N1CCC(=O)N(C(COCc2cccc(C(F)(F)F)c2)Cc2ccccc2)CC1 (stereo not given),13µM*,5%[8.37 µM],-24%,-6%,16%,?
COc1ccc(C2/C=C\CN(C(=O)C3CC3)[C@H](Cc3ccccc3)C(=O)N2Cc2ccc(F)cc2)cc1 (stereo not given in full),?,-10%[8.37 µM],-11%,-11%,-4%,10µM*
CCOc1nc(Nc2ccc(F)cc2)nc(N2CCN(c3ccc(OC)cc3)CC2)n1,?,-20%,1%,-1%,8%,nt
O=C(O)c1ccc(S(=O)(=O)N[C@H](Cc2ccc(O)cc2)C(=O)O)cc1,9%,nt,4%,nt,nt,4%
CCOCCCNC(=S)N1C2CCC1CC(NC(=O)NC13CC4CC(CC(C4)C1)C3)C2 (stereo not given),3.7µM*,10%,3%,-5%,4%,4.7µM*
C/C(CCN1CCc2nc(-c3ccccc3)c(-c3ccccc3)cc2C1)=N\O[C@@H](C)c1cn([C@H](CO)Cc2ccccc2)nn1,13µM*,-13%[8.37 µM],4%,nt,-24%,?
COc1ccc(NC(=O)CSc2nnc(-c3ccco3)n2C)cc1,6.6µM*,5%,6%,-1%,-4%,-19%
CCc1nc(SCC(=O)c2ccccc2)c2c(=O)n(C)c(=O)n(C)c2n1,?,13µM*,2%,-10%,1%,59%
COc1ccc(CNc2nc3ccc(C)cc3s2)c(OC)c1OC,1%,?,-10%,-1%,-50%,?
Cc1c(Cl)cnc(NC(=O)COC(=O)c2ccc3ncsc3c2)c1Cl,161%,-11%,-3%,-8%,16%,272%
Cc1cccc(NC(=O)Nc2ccc(Oc3c(F)c(F)c(F)c(F)c3F)cc2)c1,7.4µM*,29%,7%,6%,6%,?
Cc1cccc2cc(CN(Cc3cccnc3)C(=O)c3ccccc3F)c(Cl)nc12,?,-8%,-7%,-1%,-26%,?
O=C(CN1CCN(c2ncc(C(F)(F)F)cc2Cl)CC1)N1CCN(c2ncc(C(F)(F)F)cc2Cl)CC1,12µM*,?,-16%,34%,-6%,nt
COc1ccc(-c2cn[nH]c2-c2ccc(OCC(=O)NN)cc2O)cc1OC,?,13%,0%,62%,7%,?
C=CC#CC1(O)CC(C)N(C)CC1C (stereo not given),-10%,25%,2%,3%,nt,0%
CCC(C)(C)NC(=O)C(c1cccn1C)N(C(=O)Cn1nnc2ccccc21)c1ccc(OC)cc1 (stereo not given),-4%,-4%,-3%,0%,-10%,12µM*
c1coc(-c2ncc[nH]2)c1,?,-1%,-16%,28µM*,0%,1%
Cc1ccc(NC(=O)C(c2ccccc2)N2CCN(CC(=O)N3CCOCC3)CC2)cc1 (stereo not given),-27%,1%,-1%,0%,nt,?
CCOc1ccc(/C=N/Nc2ccc(Cl)nn2)c(O)c1,?,-19%,-3%,55%,4%,1.3µM*
SMILES,Pf growth 96h,HCV inhibitor,SARS PLP yeast,AMA1 RON2 block,NS1 function inh,Pf growth 48h
CCN(CC)c1ccc(/C=C(/C#N)c2nc3ccccc3[nH]2)c(OC(C)C)c1,?,2µM*,-11%,32%,0%,?
COc1ccc(NC(=O)CSc2ccc3nnc(-c4ccccn4)n3n2)cc1,12µM*,nt,-1%,-12%,5%,?
CCN(C(=O)c1cc2c(=O)n3cccc(C)c3nc2n1CCCOC)C1CCCCC1,9.3µM*,?,-8%,48%,-55%,?
O=C1c2cccc([N+](=O)[O-])c2C(=O)N1c1ncn[nH]1,nt,nt,nt,nt,7%,nt
CC(C)CNC(=O)O,nt,nt,nt,nt,-1%,nt
CCC1CCCCN1CCNC(=O)CCS(=O)(=O)c1ccc(Br)cc1 (stereo not given),3.3µM*,-5%,3%,-2%,16%,?
COC(=O)CC1(CC(N)=O)SCCS1,nt,38%,nt,18%,nt,nt
O=C(N[C@@H](Cc1ccccc1)c1nc2ccccc2[nH]1)c1cc([N+](=O)[O-])ccc1Cl,?,-3%,14%,-1%,15%,15µM*
CCOC(=O)c1c(C)nc(-c2ccccc2)nc1N,10µM*,?,1%,30%,-9%,185%
CCn1cc(CN2CCC(n3nccc3NC(=O)C(OC)c3ccccc3)CC2)cn1 (stereo not given),nt,22%,nt,22%,nt,nt
Cc1ccn(CCC(=O)NC2CC(C)(C)Cc3c2cnn3-c2ccccc2C)n1 (stereo not given),?,-2%,?,-4%,1%,-17%
CCOC(=O)C(Cc1cc(N)c(Oc2ccc(OC)cc2)c(N)c1)NC(C)=O (stereo not given),nt,-1%,nt,-7%,nt,nt
CC(O)[C@H]1CN=C(N)N1CCc1cc(C(F)(F)F)cc(C(F)(F)F)c1 (stereo not given in full),59%,16%,3%,2%,-1%,?
